Measurements: PubChem BioAssay AID449746 (Sanford-Burnham Center for Chemical Genomics, 2010)
In all, about 2,000 compounds went through this assay and about 680 (34%) were called active. The list is a sample of the results. Values without a mark were called inactive. Rule as the data show it: active = inhibition mostly above about 28% (no sharp cut-off); inactive = mostly below about 22%.

Test: lowers stimulated NF-kB luciferase signal in 697 cells – cell-based, luminescence, single concentration, B-cell NF-kB inhibitor project, confirmation (AID 449746)
Settings: 697 B-cell NF-kB luciferase, PMA/ionomycin, 16 h; at 4 µM; hits give high values

Row | Structure (SMILES) | inhibition
1 | Cc1ccc2cc3cc(C(=O)N4CCCCCC4)oc3nc2c1 | -242%
2 | Cc1ccc(N/C=C/C(=O)c2ccccc2)cc1C | -12.9%
3 | COc1cccc(-c2nc3cc(C)ccc3o2)c1 | -299%
4 | COc1ccc(-c2nc(-c3ccccc3)no2)c(OC)c1 | -330%
5 | Cn1nccc1C(=O)NC1CCCc2c1cnn2-c1ccccc1F (configuration not stated) | 97.9% (active)
6 | Cc1cccc(Nc2nc(-c3ccccc3)cs2)n1 | -201%
7 | COc1ccc(Nc2nc(-c3ccccc3)cs2)cc1 | -131%
8 | Cn1c(-c2ccc(C(F)(F)F)cc2)cc2onc(-c3ccccc3)c2c1=O | -301%
9 | O=c1[nH]c(-c2ccccc2)c(-c2ccccc2)[nH]1 | 25.8%
10 | CC(C)C[C@@H](N)c1nnc(SCC(=O)c2ccc(Cl)cc2)o1 | 56.2% (active)
11 | CC[C@]1(O)CC2CN(CCc3c([nH]c4ccccc34)[C@@](C(=O)OC)(c3cc4c(cc3OC)N(C=O)[C@H]3[C@@](O)(C(=O)OC)[C@H](OC(C)=O)[C@]5(CC)C=CCN6CC[C@]43[C@@H]65)C2)C1 (some centres not stated) | -337%
12 | COc1ccc2nc(SCc3ccccc3)nc(C)c2c1 | -295%
13 | COc1cccc(/C=C/c2ccc3ccccc3n2)c1OC(C)=O | -459%
14 | O=C(/C=C/c1ccc(OCc2c(F)cccc2Cl)cc1)N1CCOCC1 | -278%
15 | Cc1cccc(-n2c(C)cc(/C=N\NC(=O)c3cccs3)c2C)c1 | -11.6%
16 | Cc1cc(N=Nc2ccc3ccccc3c2)ccc1O | -266%
17 | CCn1c(O)c(N=NC2=NC(=O)CS2)c2cc(C)ccc21 | 17.4%
18 | CCOc1ccc(C(c2c(C)[nH][nH]c2=O)c2c(C)[nH][nH]c2=O)cc1OCC | 18.2%
19 | C[C@@H]1C[C@@H]2O[C@H]2/C=C\C=C\C(=O)Cc2c(Cl)c(O)cc(O)c2C(=O)O1 | 79.9% (active)
20 | C/C(=N\Nc1nc(Nc2ccccc2)nc(N2CCOCC2)n1)c1cccs1 | 34.2% (active)
21 | COc1ccc(/C=N\NC(=O)c2sc(N)nc2C)cc1OC | 7.5%
22 | COc1ccccc1OCc1nc2ccccc2s1 | -319%

Row | Structure (SMILES) | inhibition
23 | Cc1ccc(OCc2nc3ccccc3n2C)cc1 | -216%
24 | Fc1ccccc1/C=N/Nc1cc(N2CCCCC2)ncn1 | -264%
25 | COc1c(C)c2c(c(O)c1C/C=C(\C)CCC(=O)O)C(=O)OC2 | -398%
26 | Clc1ccc2nc(CSc3ccccc3)cn2c1 | -248%
27 | COc1ccc(CNC(=O)CNC(=O)c2sc3ccccc3c2Cl)cc1OC | 3.3%
28 | OCCCNc1nccc(-c2cc(Nc3cccc(Cl)c3)ncn2)n1 | 85.9% (active)
29 | CCNC(=O)CCc1nc(-c2ccc(C(C)(C)C)cc2)no1 | 79.3% (active)
30 | COc1ccc(C(=O)n2nc(-c3ccc(Cl)cc3)nc2N)cc1OC | 46.5% (active)
31 | OCCN1CCN(C(=S)c2ccc(-c3ccccc3)cc2)CC1 | 47% (active)
32 | O=C(NCCCN1CCOCC1)c1cc(-c2ccc(Cl)cc2)on1 | 17.5%
33 | Cc1cc2nc(-c3ccc(NC(=O)c4cccnc4)cc3)oc2cc1C | -187%
34 | O=c1c2c(nc3cc(-c4cccc(Cl)c4)[nH]n13)CCCC2 | -285%
35 | CCOc1cc(C(=O)N2CCc3cc(OC)c(OC)cc3C2)ccc1OC(F)F | 43.5% (active)
36 | CCOC(=O)c1c(-c2ccc(C)cc2C)csc1NC(=O)CSc1nnnn1C | -192%
37 | CCCNC(=O)c1ccc(N2CCC3(CC2)CC(c2cccc(Br)c2)=NO3)c(NC(=O)c2ccco2)c1 | 16.6%
38 | C=CCOc1ccc(/C=C2\SC(=S)N(CCC(=O)O)C2=O)cc1 | 54.5% (active)
39 | CCCc1nc2c(C)cc(-c3nc4ccccc4n3C)cc2n1Cc1ccc(-c2ccccc2C(=O)O)cc1 | 28.4% (active)
40 | CCOc1cccc(/C=C/c2ccc3ccccc3n2)c1OC(C)=O | -337%
41 | Cc1ccc(C(=O)C[n+]2cc(-c3ccccc3)n3c2CCCCC3)cc1 | 11.4%
42 | Cc1cc(N)n2nc(-c3ccc(C(C)(C)C)cc3)cc2n1 | -470%
43 | CC(C)CCNC(=O)c1ccc2c(Cl)c3c(nc2c1)CCC3 | -231%
44 | CNc1nc(Nc2ccc(C)c(Cl)c2)nc(N)c1[N+](=O)[O-] | -231%

Row | Structure (SMILES) | inhibition
45 | Cn1nccc1C(=O)NC1CCCc2c1cnn2-c1ccc(F)cc1F (configuration not stated) | 105% (active)
46 | O=C(O)COc1ccc(-c2nccc(-c3cccs3)n2)cc1 | 55% (active)
47 | COc1ccc(CNC(=O)[C@@H]2CC=C[C@@H]3CCN(C4CC4)C(=O)[C@@H]32)cc1 | 6.95%
48 | C=CCn1c(C)cc(C2=NNC(=NCC)SC2)c1C | 2.7%
49 | Cc1cccc(C(=O)Nc2ccc(CC(=O)O)cc2)c1 | 21.7% (active)
50 | Cc1ccc(-n2cc3ccc([N+](=O)[O-])cc3n2)cc1 | -341%
51 | Cc1ccc(O)c(NC(=O)COc2cc(C)ccc2C)c1 | 28.7% (active)
52 | COc1ccc(-n2nnnc2-c2nc3ccccc3s2)cc1 | -323%
53 | Cn1c(-c2ccc(F)cc2)cc2onc(-c3ccccc3Cl)c2c1=O | -244%
54 | CCC(=O)Nc1ccc2nn(-c3ccc(F)cc3)nc2c1 | -298%
55 | O=C(CN1C(=O)c2ccccc2S1(=O)=O)N1CCc2ccccc21 | 32.4% (active)
56 | Cn1c(=O)cc(SCC(=O)N2CCCC2)c2cc(Cl)ccc21 | 38.2% (active)
57 | NS(=O)(=O)c1ccccc1NC(=O)c1c(O)c2ccccc2[nH]c1=O | -472%
58 | CCN1/C(=C\c2ccc3ccccc3[n+]2CC)Sc2cc(C)ccc21 | 68.5% (active)
59 | COc1ccc(C2=Nc3cc(C)ccc3OC2)cc1 | -255%
60 | COc1cc(N=Cc2c(O)[nH]c3ccccc23)cc(OC)c1OC | 20.8%
61 | CC(C)CC(=O)N/C(N)=N/c1nc2ccccc2s1 | -290%
62 | CC[n+]1cc(C)ccc1/C=C/c1ccc(N(C)C)cc1 | 17.4%
63 | CNC(=O)c1ccc(NC(=O)c2cccc(C(F)(F)F)c2)cc1 | 12.7%
64 | Cn1c(=O)n(C)c2cc(C(=O)Nc3ccc4c(c3)OCO4)ccc21 | 35.1% (active)
65 | Cn1c(-c2ccc(C(=O)c3ccccc3)s2)nc2ccccc21 | -249%
66 | c1ccc2[nH]c(-c3nc4ccccc4[nH]3)nc2c1 | -191%

Row | Structure (SMILES) | inhibition
67 | O=C(C1CCC1)N1CCN(S(=O)(=O)c2ccc([N+](=O)[O-])cc2)CC1 | 30.8% (active)
68 | C/C=C(/C)C(=O)OC1Cc2c(ccc3ccc(=O)oc23)OC1(C)C (configuration not stated) | 50.1% (active)
69 | COC(=O)C1=C(C(=O)c2ccc(C)cc2)C(c2ccccc2)n2nnnc2N1 (configuration not stated) | 22.4%
70 | CCCCCc1ccc(-c2ccc(C(=O)O)cc2)nc1 | -165%
71 | C=CCSc1nc(N)cc(=O)[nH]1 | -19.9%
72 | COc1ccc(/C=N/Nc2ccccc2C(=O)O)cc1 | -12.1%
73 | COc1ccc(/C=C2\SC(=S)N(CCC(=O)Nc3ccccn3)C2=O)cc1OC | 10.2%
74 | COc1cc(/C=N/NC(=O)c2ccc(N3CCCC3=O)cc2)ccc1O | -89.1%
75 | COc1ccc(C(=O)NC2CCCc3c2cnn3-c2cccc(C)c2C)c(OC)n1 (configuration not stated) | -397%
76 | CC(C)(C)c1ccc(Oc2ccc(N)cc2)cc1 | 17.2%
77 | CCOc1ccc(N/C=C/C(=O)c2ccccc2)cc1 | -272%
78 | Cc1ccc(NC(=O)c2cc([N+](=O)[O-])ccc2Cl)c(O)c1 | 11.5%
79 | COc1cccc(NC(=O)[C@H](Cc2c[nH]c3ccccc23)NC(=O)[C@@H]2Cc3ccccc3CN2)c1 | 0.1%
80 | CCOC(=O)c1cc2c(=O)n3ccccc3nc2n(CC(C)C)c1=NC(=O)c1c(-c2c(F)cccc2Cl)noc1C | 33% (active)
81 | O=C(O)CCn1c(O)c(C=C2N=c3ccccc3=N2)sc1=S | 58.5% (active)
82 | COc1ccc(-c2csc(Nc3ccccn3)n2)cc1 | -117%
83 | O=C(Nc1nc2ccccc2s1)c1ccc2c(c1)OCO2 | -466%
84 | Cc1cc(Nc2cc(N3CCN(C)CC3)nc(Sc3ccc(NC(=O)C4CC4)cc3)n2)n[nH]1 | 27.8%
85 | CCc1ccc2oc(-c3ccc(N)cc3)nc2c1 | -417%
86 | O=C(NC(Nc1nc2ccc([N+](=O)[O-])cc2s1)(C(F)(F)F)C(F)(F)F)c1ccccc1 | -31.2%
87 | Clc1ccc(Nc2ccc3ccccc3n2)cc1 | -340%
